The source of these data is PubChem BioAssay (NCI).

Structures are written as SMILES. The panel holds about 83,000 compounds, 20% with a hit somewhere; the sample as a whole holds those more often.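 Compound tested at a single concentration for 48 hours in 96-well plates; a percent growth value below 10 was scored as active.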 Values without a mark were called inactive. Active and inactive are the calls of the source.

Common to all, as to experiment: NCI-60 one-dose screen, 48 h (100 = growth as untreated, 0 = no growth, -100 = all killed)
Holding throughout (details): 10 µM unless noted

The subject of assay [1] is DU-145 prostate.
The subject of assay [2] is K-562 leukemia.
The subject of assay [3] is MALME-3M melanoma.
Assay [4] relates to MDA-MB-231 breast.
Assay [5] has as its system RXF 393 renal.
In assay [6] the test system is SF-268 CNS.
Assay [7] concerns SF-295 CNS.
Assay [8] deals with SF-539 CNS.
For assay [9], the system named is UACC-257 melanoma.
The subject of assay [10] is M14 melanoma.

Consider `NS(=O)(=O)c1ccc(Cn2c(SCC(=O)N/N=C/c3ccccc3O)nc3ccccc3c2=O)cc1`, for which the growth was 72.5% in assay [1]; 36.6% in [2]; 59% in assay [3]; 30.1% in assay [4]; 72.2% in assay [5]; 38.2% in assay [6]. Also, the growth in assay [7] is 65.9%; in [8], 54.3%; in assay [9], 70.6%; in [10], 42%.

As to `c1ccc(-c2c(-c3ccccc3)[n+](Cc3ccc4ccccc4c3)c(-c3cccc4ccccc34)n2Cc2ccc3ccccc3c2)cc1`, the growth in assay [1] is -51.3% (active); in assay [2], -3.62% (active); in assay [3] it was -87.9% (active); in assay [4], -70.5% (active); in [5], -94.3% (active); in assay [6], -38.9% (active). Further, the growth in assay [7] is -86% (active); in [8], -83.5% (active); in assay [9], -42.5% (active); in [10], -63.5% (active).

`COCc1cnccc1NC1CCCCCC1`: the growth in assay [1] was 108%; in assay [3], 105%; in assay [4], 101%; in [5] it was 100%; in [6], 101%; in [7], 101%. In addition, the growth in assay [8] is 101%; in assay [9], 99.5%; in [10] it was 94.2%.

As for `O=C(N/N=C/c1cc2ccccc2n2nnnc12)Nc1ccccc1`, the growth in assay [1] was 103%; in assay [2], 95.1%; in assay [3] it was 106%; in assay [4], 105%; in assay [5], 103%; in assay [6] it was 101%. Besides, the growth in assay [7] is 104%; in assay [8], 106%; in assay [9], 111%; in assay [10], 102%.

With `Oc1ccc(C2c3ccccc3Oc3ccccc32)c2cccnc12`, the growth in assay [1] was 31.2%; in assay [3], 10.2%; in assay [4], 30.2%; in assay [5] it was 5.91% (active); in assay [6] it was 20.2%; in [7], 13%. Moreover, the results for the growth in assay [8], in [9] and in [10] were 10.4%, 3.42% (active) and -24.5% (active), respectively.

For `C=C(C)[C@@H]1CC[C@]2(C(=O)N[C@@H](Cc3ccccc3)C(=O)OC)CC[C@]3(C)[C@H](CC[C@@H]4[C@@]5(C)CCC(=O)C(C)(C)[C@@H]5CC[C@]43C)[C@@H]12`, the growth in [1] was 92.7%; in assay [3] it was 102%; in [4], 102%; in assay [5], 101%; in assay [6] it was 78%; in assay [7], 78.8%. The growth in [8] is 93.7%; in assay [9], 104%; in [10] it was 87.8%.

Regarding `COc1ccc(-c2[nH][nH]c(=O)c2-c2nc3ccccc3s2)cc1`, the growth in [1] is 108%; in [2] it was 98.2%; in assay [3], 110%; in assay [4] it was 104%; in [5] it was 109%; in [6], 101%. Besides, the growth in assay [7] was 107%; in assay [8] it was 108%; in [9] it was 106%; in [10], 107%.

Turning to `NS(=O)(=O)c1ccc(CCN2C(=O)c3cc(Cl)c(Cl)cc3C2=O)cc1`, the growth was 104% in assay [1]; 110% in [3]; 107% in assay [4]; 120% in assay [5]; 98.1% in [6]; 99.7% in assay [7]. Moreover, the growth in [8] was 106%; in assay [9], 99.7%; in [10], 106%.

With `CN1C(=O)NC(c2ccc3c(c2)OCO3)C=C1c1ccccc1` (stereo not given), the growth is 94.7% in assay [1]; 76.5% in assay [2]; 88.4% in [3]; 102% in assay [4]; 91.2% in [5]; 95.6% in assay [6]. In addition, the growth in assay [7] was 98.6%; in [8], 98.1%; in assay [9], 98.5%; in assay [10] it was 96.9%.

For `COc1cc2c(=O)n(CCN)c3c4cc5c(cc4ccc3c2cc1OC)OCO5`, the growth in [1] is -83.2% (active); in [2] it was -55% (active); in assay [3], -72.3% (active); in assay [4] it was -81.7% (active); in assay [5], -76.8% (active); in [6], -59.6% (active). The growth in [7] was 25%; in [8], -75.9% (active); in assay [9] it was 33.8%; in [10], -50.8% (active).

`COc1ccc2[nH]c(=O)c(CN3CCN(c4nccc(-c5ccc(Cl)cc5)n4)CC3)cc2c1`: the growth in assay [1] is 98.9%; in assay [2], 70.4%; in assay [3], 92.9%; in assay [4] it was 85%; in assay [5], 90.3%; in assay [6], 90.5%. In addition, the growth was 98.4% in [7], 89.8% in assay [8], 82.6% in assay [9] and 102% in assay [10].

`O=C(/C(=C\c1ccc([N+](=O)[O-])cc1)S(=O)Cc1ccc(F)cc1)c1ccc(F)cc1` (stereo not given): the growth in assay [1] was 33.1%; in assay [3], 18.5%; in assay [4], 12.8%; in assay [5], -67.8% (active); in assay [6], 31.5%; in assay [7] it was 77.6%. Besides, the results for the growth in assay [8], in [9] and in assay [10] were 39.4%, 93.2% and 38%, respectively.
